# In PMC7862700, “An all-to-all approach to the identification of sequence-specific readers for epigenetic DNA modifications on cytosine”:
# Columns and labels:
# Assay in all cases: DAPPL (digital affinity profiling via proximity ligation, sequencing); 10 mM Tris-HCl pH 7.5, 50 mM NaCl, 1 mM DTT, 4% glycerol, room temperature, 30 min; GST-TFs on glutathione beads, 16-mer random dsDNA library, 0.1% formaldehyde crosslink after washing; high values mean tight binding
# FLI1 = biological target: T1, FLI1 (Homo sapiens, UniProt Q01543 1-452); details: protein: recombinant; tags: N-terminal GST; dsDNA, one strand shown
# T1 sequence: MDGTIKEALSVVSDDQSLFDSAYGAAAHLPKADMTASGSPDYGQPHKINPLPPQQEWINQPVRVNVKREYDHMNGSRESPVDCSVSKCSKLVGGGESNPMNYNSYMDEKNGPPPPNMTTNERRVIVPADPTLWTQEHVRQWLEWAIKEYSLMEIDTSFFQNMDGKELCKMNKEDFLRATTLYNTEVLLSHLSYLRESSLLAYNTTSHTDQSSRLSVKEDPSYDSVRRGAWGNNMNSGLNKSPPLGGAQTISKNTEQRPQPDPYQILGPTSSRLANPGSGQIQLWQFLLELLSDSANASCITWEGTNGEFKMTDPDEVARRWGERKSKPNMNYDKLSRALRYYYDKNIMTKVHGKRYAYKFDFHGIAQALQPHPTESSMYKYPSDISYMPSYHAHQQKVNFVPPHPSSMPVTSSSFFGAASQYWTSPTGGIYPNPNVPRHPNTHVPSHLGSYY
# How it was run: (§1)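 A tag-only sample was pooled with DNA-barcoded human transcription factors that had been expressed in yeast as GST fusions and captured on glutathione beads. The pools were incubated for 30 min at room temperature with 200 nmole of a random double-stranded 16-mer DNA library in Tris/NaCl/DTT/glycerol buffer, then washed, crosslinked with 0.1% formaldehyde, proximity-ligated (BsaI/T4 ligase, 1 h, 37 °C), PCR-amplified and sequenced on an Illumina NextSeq500. Binding signal is each hexamer's read frequency for a factor divided by its frequency for the tag-only sample.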
# ELK1 = biological target: T2, ELK1 (Homo sapiens, UniProt P19419 1-428); details: protein: recombinant; tags: N-terminal GST; dsDNA, one strand shown
# T2 sequence: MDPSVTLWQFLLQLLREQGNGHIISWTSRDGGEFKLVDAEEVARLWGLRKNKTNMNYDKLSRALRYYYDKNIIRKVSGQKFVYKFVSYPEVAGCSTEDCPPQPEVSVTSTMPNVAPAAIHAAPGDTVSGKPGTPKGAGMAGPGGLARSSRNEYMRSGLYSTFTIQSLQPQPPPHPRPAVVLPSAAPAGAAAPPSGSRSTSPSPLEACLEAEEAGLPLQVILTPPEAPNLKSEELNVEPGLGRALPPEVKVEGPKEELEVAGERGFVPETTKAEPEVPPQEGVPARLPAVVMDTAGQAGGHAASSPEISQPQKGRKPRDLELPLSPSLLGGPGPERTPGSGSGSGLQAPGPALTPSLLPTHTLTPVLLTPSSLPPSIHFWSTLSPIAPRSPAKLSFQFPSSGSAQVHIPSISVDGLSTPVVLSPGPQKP
# How it was run: as §1
# GABPA = biological target: T3, GABPA (Homo sapiens, UniProt Q06546 1-454); details: protein: recombinant; tags: N-terminal GST; dsDNA, one strand shown
# T3 sequence: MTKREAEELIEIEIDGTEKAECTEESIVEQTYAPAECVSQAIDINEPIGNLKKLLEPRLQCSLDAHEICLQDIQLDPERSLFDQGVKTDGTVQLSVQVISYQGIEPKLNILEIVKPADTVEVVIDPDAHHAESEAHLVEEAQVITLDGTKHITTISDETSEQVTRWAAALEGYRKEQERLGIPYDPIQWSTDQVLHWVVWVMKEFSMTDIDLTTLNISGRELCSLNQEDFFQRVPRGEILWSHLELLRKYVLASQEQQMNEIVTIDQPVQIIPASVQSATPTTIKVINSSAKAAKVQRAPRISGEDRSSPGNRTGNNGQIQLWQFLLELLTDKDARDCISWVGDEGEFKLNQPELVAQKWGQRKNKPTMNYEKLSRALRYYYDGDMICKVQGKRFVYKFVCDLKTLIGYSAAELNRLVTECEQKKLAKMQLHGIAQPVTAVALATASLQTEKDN
# How it was run: as §1
# ERG = biological target: T4, ERG (Homo sapiens, UniProt P11308 1-479); details: protein: recombinant; tags: N-terminal GST; dsDNA, one strand shown
# T4 sequence: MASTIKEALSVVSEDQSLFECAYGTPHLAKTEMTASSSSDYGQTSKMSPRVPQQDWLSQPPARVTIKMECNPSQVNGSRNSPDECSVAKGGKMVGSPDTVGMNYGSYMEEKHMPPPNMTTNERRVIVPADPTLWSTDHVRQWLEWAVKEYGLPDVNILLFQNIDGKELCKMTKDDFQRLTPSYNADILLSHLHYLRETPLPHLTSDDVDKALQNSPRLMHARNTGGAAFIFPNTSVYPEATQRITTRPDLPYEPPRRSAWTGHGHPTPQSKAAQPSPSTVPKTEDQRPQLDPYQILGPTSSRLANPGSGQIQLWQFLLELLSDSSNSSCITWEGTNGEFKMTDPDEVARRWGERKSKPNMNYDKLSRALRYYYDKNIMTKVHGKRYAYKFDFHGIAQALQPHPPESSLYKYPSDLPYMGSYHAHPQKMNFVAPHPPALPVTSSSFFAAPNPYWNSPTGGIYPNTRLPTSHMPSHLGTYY
# How it was run: as §1
# ELF1 = ELF1 (Homo sapiens, UniProt P32519 1-619); details: protein: recombinant; tags: N-terminal GST; dsDNA, one strand shown
# How it was run: as §1
# EHF = biological target: T5, EHF (Homo sapiens, UniProt Q9NZC4 1-300); details: protein: recombinant; tags: N-terminal GST; dsDNA, one strand shown
# T5 sequence: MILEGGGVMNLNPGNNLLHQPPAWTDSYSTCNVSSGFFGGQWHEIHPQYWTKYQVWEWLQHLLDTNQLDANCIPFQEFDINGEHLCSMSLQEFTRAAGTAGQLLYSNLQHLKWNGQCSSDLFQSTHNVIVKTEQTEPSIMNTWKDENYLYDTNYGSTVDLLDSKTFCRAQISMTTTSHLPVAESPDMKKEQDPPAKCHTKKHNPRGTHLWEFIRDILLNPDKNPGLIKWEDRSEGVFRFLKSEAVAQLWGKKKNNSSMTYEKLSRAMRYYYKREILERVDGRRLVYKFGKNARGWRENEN
# How it was run: as §1
# SPI1 = SPI1 (Homo sapiens, UniProt P17947 1-270); details: protein: recombinant; tags: N-terminal GST; dsDNA, one strand shown
# How it was run: as §1
# SPIB = SPIB (Homo sapiens, UniProt Q01892 1-262); details: protein: recombinant; tags: N-terminal GST; dsDNA, one strand shown
# How it was run: as §1
# ELK3 = biological target: T6, ELK3 (Homo sapiens, UniProt P41970 1-407); details: protein: recombinant; tags: N-terminal GST; dsDNA, one strand shown
# T6 sequence: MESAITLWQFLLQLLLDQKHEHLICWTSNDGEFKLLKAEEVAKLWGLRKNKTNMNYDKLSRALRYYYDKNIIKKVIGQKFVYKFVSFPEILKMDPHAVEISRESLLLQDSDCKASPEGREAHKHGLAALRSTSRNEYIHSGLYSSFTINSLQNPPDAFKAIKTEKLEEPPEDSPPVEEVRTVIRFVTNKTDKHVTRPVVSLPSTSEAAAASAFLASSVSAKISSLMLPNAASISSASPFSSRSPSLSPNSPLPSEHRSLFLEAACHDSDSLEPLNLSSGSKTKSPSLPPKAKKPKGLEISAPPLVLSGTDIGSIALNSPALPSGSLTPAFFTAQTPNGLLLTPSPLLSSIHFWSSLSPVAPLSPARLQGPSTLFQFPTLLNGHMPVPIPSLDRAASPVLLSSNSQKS
# How it was run: as §1
# FEV = biological target: T7, FEV (Homo sapiens, UniProt Q99581 1-238); details: protein: recombinant; tags: N-terminal GST; dsDNA, one strand shown
# T7 sequence: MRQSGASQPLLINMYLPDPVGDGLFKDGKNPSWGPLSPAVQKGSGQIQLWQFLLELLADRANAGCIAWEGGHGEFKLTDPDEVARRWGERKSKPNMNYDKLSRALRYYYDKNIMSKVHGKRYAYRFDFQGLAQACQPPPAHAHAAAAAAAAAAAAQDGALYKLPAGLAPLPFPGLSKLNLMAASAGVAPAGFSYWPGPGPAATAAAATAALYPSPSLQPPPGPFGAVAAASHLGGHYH
# How it was run: as §1
# ETV5 = ETV5 (Homo sapiens, UniProt P41161 1-510); details: protein: recombinant; tags: N-terminal GST; dsDNA, one strand shown
# How it was run: as §1
# HSF1 = HSF1 (Homo sapiens, UniProt Q00613 1-529); details: protein: recombinant; tags: N-terminal GST; chain copies: 3; dsDNA, one strand shown
# How it was run: as §1
# SPIC = biological target: T8, SPIC (Homo sapiens, UniProt Q8N5J4 1-248); details: protein: recombinant; tags: N-terminal GST; dsDNA, one strand shown
# T8 sequence: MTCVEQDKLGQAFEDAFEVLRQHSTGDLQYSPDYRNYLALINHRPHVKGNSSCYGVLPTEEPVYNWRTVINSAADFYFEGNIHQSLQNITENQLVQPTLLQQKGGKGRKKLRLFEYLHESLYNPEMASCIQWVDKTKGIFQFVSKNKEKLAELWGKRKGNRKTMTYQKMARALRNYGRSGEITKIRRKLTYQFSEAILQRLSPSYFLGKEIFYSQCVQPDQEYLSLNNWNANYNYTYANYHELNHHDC
# How it was run: as §1
# ELF4 = ELF4 (Homo sapiens, UniProt Q99607 1-663); details: protein: recombinant; tags: N-terminal GST; dsDNA, one strand shown
# How it was run: as §1
# ELK4 = biological target: T9, ELK4 (Homo sapiens, UniProt P28324-2 1-405); details: protein: recombinant; tags: N-terminal GST; dsDNA, one strand shown
# T9 sequence: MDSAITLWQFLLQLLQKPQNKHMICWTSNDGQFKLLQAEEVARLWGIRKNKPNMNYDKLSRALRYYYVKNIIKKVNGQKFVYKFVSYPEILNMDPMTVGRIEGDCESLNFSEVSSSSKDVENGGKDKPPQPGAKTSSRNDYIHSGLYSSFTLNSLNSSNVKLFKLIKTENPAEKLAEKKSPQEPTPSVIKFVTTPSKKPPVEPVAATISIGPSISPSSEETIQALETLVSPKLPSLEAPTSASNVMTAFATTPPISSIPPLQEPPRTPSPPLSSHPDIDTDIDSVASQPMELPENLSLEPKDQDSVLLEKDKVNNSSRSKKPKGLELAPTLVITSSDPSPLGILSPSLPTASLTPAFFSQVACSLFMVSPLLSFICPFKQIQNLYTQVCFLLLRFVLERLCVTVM
# How it was run: as §1
# ETV2 = biological target: T10, ETV2 (Homo sapiens, UniProt O00321 1-342); details: protein: recombinant; tags: N-terminal GST; dsDNA, one strand shown
# T10 sequence: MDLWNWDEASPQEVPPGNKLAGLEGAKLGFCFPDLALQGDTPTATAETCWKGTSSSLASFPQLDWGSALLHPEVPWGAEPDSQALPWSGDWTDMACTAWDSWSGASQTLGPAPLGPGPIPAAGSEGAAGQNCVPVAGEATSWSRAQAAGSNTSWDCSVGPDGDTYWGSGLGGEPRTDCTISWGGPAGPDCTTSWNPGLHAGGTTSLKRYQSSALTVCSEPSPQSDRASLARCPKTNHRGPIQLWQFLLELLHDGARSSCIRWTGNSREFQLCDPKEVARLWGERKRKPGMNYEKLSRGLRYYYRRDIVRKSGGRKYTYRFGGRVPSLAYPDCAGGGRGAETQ
# How it was run: as §1
# ELF3 = biological target: T11, ELF3 (Homo sapiens, UniProt P78545 1-371); details: protein: recombinant; tags: N-terminal GST; dsDNA, one strand shown
# T11 sequence: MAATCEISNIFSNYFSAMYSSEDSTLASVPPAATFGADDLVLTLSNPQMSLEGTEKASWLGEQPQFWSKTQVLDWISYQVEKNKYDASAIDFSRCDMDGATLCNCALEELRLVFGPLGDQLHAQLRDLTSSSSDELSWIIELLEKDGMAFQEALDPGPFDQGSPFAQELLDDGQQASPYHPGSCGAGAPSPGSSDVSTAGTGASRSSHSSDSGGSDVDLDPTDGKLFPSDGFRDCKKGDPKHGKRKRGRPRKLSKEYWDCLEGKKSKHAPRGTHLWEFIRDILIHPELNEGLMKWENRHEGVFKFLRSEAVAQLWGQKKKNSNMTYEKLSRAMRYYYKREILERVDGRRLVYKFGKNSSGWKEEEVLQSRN
# How it was run: as §1
# CRX = CRX (Homo sapiens, UniProt O43186 1-299); details: protein: recombinant; tags: N-terminal GST; dsDNA, one strand shown
# How it was run: as §1
# ETV1 = ETV1 (Homo sapiens, UniProt P50549 1-477); details: protein: recombinant; tags: N-terminal GST; dsDNA, one strand shown
# How it was run: as §1
# ETV5, sequence (P41161 whole entry): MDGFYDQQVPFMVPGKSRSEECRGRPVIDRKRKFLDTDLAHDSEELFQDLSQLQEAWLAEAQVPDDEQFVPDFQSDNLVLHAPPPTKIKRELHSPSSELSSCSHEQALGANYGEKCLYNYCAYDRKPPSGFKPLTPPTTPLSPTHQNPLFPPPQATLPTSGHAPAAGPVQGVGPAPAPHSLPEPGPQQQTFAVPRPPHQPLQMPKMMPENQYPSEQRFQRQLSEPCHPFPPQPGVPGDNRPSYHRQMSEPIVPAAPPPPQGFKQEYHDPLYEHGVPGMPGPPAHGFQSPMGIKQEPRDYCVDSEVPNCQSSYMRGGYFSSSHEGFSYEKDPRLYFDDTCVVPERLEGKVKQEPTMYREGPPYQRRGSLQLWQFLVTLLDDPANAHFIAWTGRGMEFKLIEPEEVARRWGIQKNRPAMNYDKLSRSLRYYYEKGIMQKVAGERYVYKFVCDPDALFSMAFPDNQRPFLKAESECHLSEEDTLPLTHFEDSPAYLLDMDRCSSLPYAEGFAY
# CRX, sequence (O43186 whole entry): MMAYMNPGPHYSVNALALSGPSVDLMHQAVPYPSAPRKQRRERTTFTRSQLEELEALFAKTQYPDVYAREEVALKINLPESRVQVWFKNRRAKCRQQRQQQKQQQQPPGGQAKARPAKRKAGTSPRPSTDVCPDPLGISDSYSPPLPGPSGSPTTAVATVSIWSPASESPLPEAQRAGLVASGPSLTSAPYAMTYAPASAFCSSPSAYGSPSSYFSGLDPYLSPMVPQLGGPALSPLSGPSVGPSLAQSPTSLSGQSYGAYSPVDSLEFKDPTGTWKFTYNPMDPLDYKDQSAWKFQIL
# HSF1, sequence (Q00613 whole entry): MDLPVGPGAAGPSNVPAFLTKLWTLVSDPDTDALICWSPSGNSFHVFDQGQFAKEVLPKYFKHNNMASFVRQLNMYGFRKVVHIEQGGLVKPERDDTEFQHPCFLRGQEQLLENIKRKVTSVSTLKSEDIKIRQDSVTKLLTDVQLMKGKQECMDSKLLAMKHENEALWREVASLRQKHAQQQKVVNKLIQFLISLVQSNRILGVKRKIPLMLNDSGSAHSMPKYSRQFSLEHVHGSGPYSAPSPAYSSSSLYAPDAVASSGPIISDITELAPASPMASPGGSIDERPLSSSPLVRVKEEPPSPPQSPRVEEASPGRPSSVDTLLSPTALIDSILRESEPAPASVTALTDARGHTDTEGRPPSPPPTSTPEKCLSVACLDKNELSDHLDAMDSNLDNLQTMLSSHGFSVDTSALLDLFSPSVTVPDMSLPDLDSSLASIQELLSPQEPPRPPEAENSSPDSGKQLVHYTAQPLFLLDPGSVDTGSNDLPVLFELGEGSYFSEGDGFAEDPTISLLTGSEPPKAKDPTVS
# ETV1, sequence (P50549 whole entry): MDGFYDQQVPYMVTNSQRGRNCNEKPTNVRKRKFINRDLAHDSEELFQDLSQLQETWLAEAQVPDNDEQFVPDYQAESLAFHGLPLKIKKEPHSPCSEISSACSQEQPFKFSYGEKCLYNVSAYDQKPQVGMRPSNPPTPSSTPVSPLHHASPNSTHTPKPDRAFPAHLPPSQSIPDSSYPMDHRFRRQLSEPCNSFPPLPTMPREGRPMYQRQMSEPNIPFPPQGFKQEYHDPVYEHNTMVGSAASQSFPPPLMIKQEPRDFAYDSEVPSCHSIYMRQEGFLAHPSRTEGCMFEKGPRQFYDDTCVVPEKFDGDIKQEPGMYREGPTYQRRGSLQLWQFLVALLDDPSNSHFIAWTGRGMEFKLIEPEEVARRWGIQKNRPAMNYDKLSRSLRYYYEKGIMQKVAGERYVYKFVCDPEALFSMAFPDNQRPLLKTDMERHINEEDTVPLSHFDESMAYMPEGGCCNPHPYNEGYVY
# ELF1, sequence (P32519 whole entry): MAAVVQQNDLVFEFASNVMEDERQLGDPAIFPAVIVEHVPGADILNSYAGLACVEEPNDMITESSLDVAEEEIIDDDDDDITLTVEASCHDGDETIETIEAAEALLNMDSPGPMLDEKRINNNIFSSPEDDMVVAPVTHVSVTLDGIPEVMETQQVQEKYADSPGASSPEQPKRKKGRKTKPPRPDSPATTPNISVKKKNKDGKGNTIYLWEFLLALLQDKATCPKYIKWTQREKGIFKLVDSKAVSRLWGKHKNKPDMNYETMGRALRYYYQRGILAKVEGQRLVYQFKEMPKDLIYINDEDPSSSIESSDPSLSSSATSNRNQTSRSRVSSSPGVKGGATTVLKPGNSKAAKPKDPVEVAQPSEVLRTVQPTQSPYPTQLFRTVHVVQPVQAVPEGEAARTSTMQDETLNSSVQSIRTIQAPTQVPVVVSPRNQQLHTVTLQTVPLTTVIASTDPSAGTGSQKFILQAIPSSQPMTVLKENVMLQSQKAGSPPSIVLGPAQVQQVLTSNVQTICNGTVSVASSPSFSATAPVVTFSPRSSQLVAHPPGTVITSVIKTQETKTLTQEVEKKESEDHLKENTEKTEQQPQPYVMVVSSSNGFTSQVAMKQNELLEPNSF
# SPIB, sequence (Q01892 whole entry): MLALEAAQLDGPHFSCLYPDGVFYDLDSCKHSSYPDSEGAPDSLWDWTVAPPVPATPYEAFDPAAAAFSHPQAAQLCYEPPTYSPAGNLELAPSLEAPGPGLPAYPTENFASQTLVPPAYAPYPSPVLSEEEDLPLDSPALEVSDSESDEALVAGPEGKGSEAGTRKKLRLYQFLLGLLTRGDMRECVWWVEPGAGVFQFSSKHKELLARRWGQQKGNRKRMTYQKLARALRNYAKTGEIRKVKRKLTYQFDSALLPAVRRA
# ELF4, sequence (Q99607 whole entry): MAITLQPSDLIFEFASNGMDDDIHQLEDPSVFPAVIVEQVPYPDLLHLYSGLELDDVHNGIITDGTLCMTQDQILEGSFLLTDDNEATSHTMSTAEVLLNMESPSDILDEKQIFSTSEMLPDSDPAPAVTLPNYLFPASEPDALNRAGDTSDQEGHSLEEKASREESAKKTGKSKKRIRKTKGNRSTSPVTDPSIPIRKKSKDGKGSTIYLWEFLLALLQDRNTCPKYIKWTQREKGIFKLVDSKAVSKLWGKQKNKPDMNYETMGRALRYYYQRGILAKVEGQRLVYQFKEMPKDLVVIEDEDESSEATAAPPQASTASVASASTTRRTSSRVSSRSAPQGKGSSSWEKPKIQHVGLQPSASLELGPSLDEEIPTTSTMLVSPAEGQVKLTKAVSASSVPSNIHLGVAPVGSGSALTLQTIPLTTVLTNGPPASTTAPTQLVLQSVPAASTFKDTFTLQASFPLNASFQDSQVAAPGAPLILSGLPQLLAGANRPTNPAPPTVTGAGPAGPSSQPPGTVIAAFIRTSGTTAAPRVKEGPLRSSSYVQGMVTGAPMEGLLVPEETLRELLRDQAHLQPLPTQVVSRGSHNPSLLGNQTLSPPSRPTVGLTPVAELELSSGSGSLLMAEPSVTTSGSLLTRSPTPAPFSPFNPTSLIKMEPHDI
sequence,measurement,setting,value
CAACTC,binding signal,FLI1,"1.37 fold enrichment (6-mer frequency, TF over GST control)"
same,binding signal,ELK1,"1.23 fold enrichment (6-mer frequency, TF over GST control)"
same,binding signal,GABPA,"1.3 fold enrichment (6-mer frequency, TF over GST control)"
same,binding signal,ERG,"1.28 fold enrichment (6-mer frequency, TF over GST control)"
same,binding signal,ELF1,"1.34 fold enrichment (6-mer frequency, TF over GST control)"
same,binding signal,EHF,"1.19 fold enrichment (6-mer frequency, TF over GST control)"
same,binding signal,SPI1,"1.31 fold enrichment (6-mer frequency, TF over GST control)"
same,binding signal,SPIB,"1.22 fold enrichment (6-mer frequency, TF over GST control)"
same,binding signal,ELK3,"1.3 fold enrichment (6-mer frequency, TF over GST control)"
same,binding signal,FEV,"1.23 fold enrichment (6-mer frequency, TF over GST control)"
same,binding signal,ETV5,"1.22 fold enrichment (6-mer frequency, TF over GST control)"
same,binding signal,HSF1,"1.12 fold enrichment (6-mer frequency, TF over GST control)"
same,binding signal,SPIC,"1.33 fold enrichment (6-mer frequency, TF over GST control)"
same,binding signal,ELF4,"1.27 fold enrichment (6-mer frequency, TF over GST control)"
same,binding signal,ELK4,"1.2 fold enrichment (6-mer frequency, TF over GST control)"
same,binding signal,ETV2,"1.3 fold enrichment (6-mer frequency, TF over GST control)"
same,binding signal,ELF3,"1.24 fold enrichment (6-mer frequency, TF over GST control)"
same,binding signal,CRX,"1.01 fold enrichment (6-mer frequency, TF over GST control)"
same,binding signal,ETV1,"1.18 fold enrichment (6-mer frequency, TF over GST control)"
